Screens from PubChem.
Only some compounds are listed: those with a hit (about 6.5% of all), similar ones and a draw of the others.
MARV entry inh: Marburg virus entry inhibition. Marburg virus pseudotyped entry inhibition, cell reporter. Potency, µM (top dose mostly 37.8 µM), inactives show top-dose activity change, negative = inhibition, usual class: inhibitors. actives 1.8% (n = 300,000); calls by dose curve; tested in HEK293 cells; note: potency is the fitted concentration of half-maximal effect
Lassa entry inh: Lassa virus entry inhibition; actives 1.2% (n = 300,000); Potency, µM (titrated, usually from 37.9 µM), without a hit: top-dose activity change, negative = inhibition, usual class: inhibitors; Lassa virus pseudotype entry inhibition, cell reporter; calls by dose curve; tested in HEK293 cells; note: potency is the fitted concentration of half-maximal effect; nearly all actives have a fitted effect of over 50% in size
HCMV inh: inhibitors of human cytomegalovirus; HFF cells, HCMV-luciferase reporter, 72 h; active compounds read low; activity change, negative = inhibition, % at 57.5 µM; actives 4.5% (n = 410,000); AID 1259415; in the data active = activity change below about -60%; inconclusive = no clear call, values can overlap the other calls; inactive = above about -39%
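Two-dose cell screen: HFF monolayers treated with compounds and infected with luciferase-expressing HCMV at 1 PFU/cell, 72 h at 37C, then lysed for luciferase measurement.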
VACV Venus inh: vaccinia inhibition (Venus reporter) | AID 720580 | Potency, µM (series often up to 36.5 µM), without a hit: at the top dose activity change, negative = inhibition, hits mostly inhibitors | Vaccinia virus Venus reporter expression, fluorescence | actives 0.46% (n = 330,000); calls by dose curve; tested in A549 cells; note: potency is the fitted concentration of half-maximal effect; nearly all actives have a fitted effect of over 30% in size
FMDV antiviral: antivirals against foot and mouth disease virus. FMDV antiviral cell-based qHTS. Potency, µM (titrated, usually from 57.9 µM), inactives show top-dose activity change, negative = inhibition, actives largely listed as inhibitors. actives 1.2% (n = 410,000); calls by dose curve; tested in HEK293T cells; note: read-out not given here; potency is the fitted concentration of half-maximal effect; nearly all actives have a fitted effect of over 45% in size
VACV mCherry inh: inhibitors of vaccinia virus infection (mCherry reporter signal). Vaccinia virus mCherry reporter infection, fluorescence. Potency, µM (series often up to 36.5 µM), without a hit: at the top dose activity change, negative = inhibition, actives largely listed as inhibitors. actives 0.63% (n = 310,000). AID 720579; calls by dose curve; tested in A549 cells; note: potency is the fitted concentration of half-maximal effect; nearly all actives have a fitted effect of over 35% in size
Numbers without * were called inactive; i = inactive; ? = inconclusive; . = no result shown; [ ] = another dose, or the depositor's remark. % is set by controls: 0 for no effect and ±100 for the full control effect.

SMILES	MARV entry inh	Lassa entry inh	HCMV inh	VACV Venus inh	FMDV antiviral	VACV mCherry inh
CCc1sc(-c2cc3cccc(OC)c3oc2=O)nc1-c1cc(C)ccc1C	.	.	.	-20%	.	1%
O=C(c1ccco1)N1CCN(c2cc(N3CCOCC3)c(F)cc2[N+](=O)[O-])CC1	-14%[46.1 µM]	?	-103*	-21%	-13%	-7%
COc1cc(=O)n2c(c1C(=O)N(C)Cc1nccs1)CCN(Cc1cccc(F)c1F)CC2	.	.	.	0%	-1%	-5%
NCC1OC(OC2C(N)CC(N)[C@@H](O)[C@@H]2OC2O[C@H](CO)[C@@H](O[C@@H]3OC(CN)C(O)C(O)C3N)C2O)C(N)C(O)C1O (some centres undefined)	.	.	.	-3%	-2%	-10%
CC(C)(C)C1CCc2c(sc(NC(=O)CSc3ncn[nH]3)c2C#N)C1 (centres undefined)	-26%	?	-20	.	-20%	.
CCc1cc(-c2n[nH]c(CCC(=O)O)c2-c2nc3ccccc3n2C)c(O)cc1O	5%[46.1 µM]	9%[46.1 µM]	-7	-7%	-3%	i
COc1cccc(C(=O)Nc2c3c(nn2-c2ccc(C)cc2C)CS(=O)(=O)C3)c1OC	.	-20%[46.1 µM]	-18	-10%	-3%	-12%
CCOC(=O)Nc1ccc(S(=O)(=O)N2CCOCC2)cc1	10%	-1%	-5	.	-19%	.
CCC(=O)N1c2ccc(S(=O)(=O)NCc3ccc(F)cc3)cc2CC1C (centres undefined)	-16%[46.1 µM]	-25%[46.1 µM]	-19	-11%	20%	-17%
O=[N+]([O-])c1ccc(N2CCOCC2)cc1O	-1%[46.1 µM]	-2%[46.1 µM]	10	-25%	5%	-19%
COC(=O)c1[nH]c2c(c1C)C(=O)CC(c1ccc(OC)c(OC)c1)C2 (centres undefined)	.	.	.	.	-7%	.
O=[N+]([O-])c1ccc(S(=O)(=O)CC2CSc3nc4ccccc4n32)cc1 (centres undefined)	?	?	-79*	-17%	-14%	-15%
COc1ccc(C2=C(C)C(=NCCCN3CCN(c4cc(C)ccc4C)CC3)NS2(=O)=O)cc1	-20%[46.1 µM]	-13%[46.1 µM]	-91*	?	-1%	?
CCOc1cccc2sc(N(CCCN(C)C)C(=O)c3ccc(S(=O)(=O)N4CCc5ccccc5C4)cc3)nc12	.	.	-68*	.	0%	.
C=CCn1c(SCC(=O)O)nc2sc(CC)cc2c1=O	21%[46.1 µM]	-1%	-10	-3%	-8%	i
COc1cccc2c1NC1(C)c3cc4c(cc3-n3nncc3CN1C2=O)OCO4 (centres undefined)	.	.	-11	.	.	.
CCCCNC(=O)C1CCC(CNc2nc(=S)[nH]c3ccccc23)CC1 (centres undefined)	-23%	-19%	30	-5%	-9%	i
CCCC[C@@H](CNC)NC[C@H](Cc1ccc(O)cc1)NCCc1ccc(OCC)cc1	.	.	-85*	13µM*	-2%	?
FC(F)(F)c1nc(N2CCCC2)ncc1-c1nnnn1-c1ccccc1	-16%	-1%	-72*	.	18µM*	.
Cc1ccc(-c2noc(-c3ccc(N4CCN(C)CC4)c([N+](=O)[O-])c3)n2)cc1	9%[46.1 µM]	23%[46.1 µM]	?	-6%	20%	-12%
O=C(Nc1nccs1)c1cc([N+](=O)[O-])ccc1Cl	.	.	-103*	.	-19%	.
S=C(NCc1ccco1)N/N=C/c1cccnc1	.	.	-68*	.	-6%	.
Cc1cc(NC(=O)CCN2C(=O)C3C4C=CC(C4)C3C2=O)ccc1Br (centres undefined)	-5%[46.1 µM]	.	-68*	-13%	14%	-15%
COC(=O)c1c(C)oc2ccc(N(C(C)=O)S(=O)(=O)c3ccccc3)cc12	?	?	-35	?	-16%	-15%
CCN(CC)CCN(C(=O)c1cc2ccccc2cc1OC)c1nc2ccc(F)cc2s1	5.6µM*	-20%[46.1 µM]	19	-26%	-29%	-5%
SMILES	MARV entry inh	Lassa entry inh	HCMV inh	VACV Venus inh	FMDV antiviral	VACV mCherry inh
O=C(O)c1c2c(nc3ccccc13)CCCC2	.	.	.	-11%	.	17%
CCOC(=O)c1cc(-c2ccc(OC)c(S(=O)(=O)NC3CCCCC3)c2)on1	.	29%[46.1 µM]	-69*	-8%	69%	-7%
CCC(C)(C)NC(=O)c1ccccc1Oc1ccccc1	?	5%[46.1 µM]	-76*	-9%	-8%	i
CCOC(=O)c1c(NC(=O)c2cc(-c3ccc(OC)cc3)on2)sc(C)c1C	-14%[46.1 µM]	-10%[46.1 µM]	6	5%	-7%	-1%
COc1ccc(CC(=O)N2CCc3cc(OC)c(OC)cc3C2COc2ccc(F)cc2)cc1OC (centres undefined)	.	?	20	-6%	25µM*	2%
CC(=O)Nc1ccc(S(=O)(=O)N2CCC(C(=O)c3ccc(Cl)cc3)CC2)cc1	?	?	-63*	0%	-25%	i
COc1ccc(CNC(=O)COC(=O)c2n[nH]c3ccccc23)cc1OC	?	?	35	.	11µM*	.
CC(NC(=O)CCC(=O)Nc1ccccc1O)c1ccccc1 (centres undefined)	-5%[46.1 µM]	-14%	-2	-17%[7.34 µM]	-2%	-4%[7.34 µM]
Cc1nc(-n2[nH]c3c(c2=O)CCCC3)[nH]c(=O)c1Cc1ccccc1	?	?	-103*	.	?	.
COc1ccc(/C=C/C(=O)c2cc(F)ccc2OC(=O)c2ccccc2C)cc1OC	5.2µM*	?	-86*	?	25µM*	?
CC(=NNC(=S)Nc1ccccc1)c1ccccn1	.	.	-98*	?	58%	?
CCc1ccc(N/C(SCc2ccccc2C)=C(/C#N)C(=O)NCc2ccco2)cc1	?	8.2µM*	-20	.	-10%	.
CN(Cc1cnc2nc(N)nc(N)c2n1)c1ccc(C(=O)NC(CCC(=O)O)C(=O)O)cc1 (centres undefined)	?	?	-97*	?	-24%	11µM*
Cc1c(-c2ccccc2)nnn1-c1ccc(F)c(Cl)c1	.	.	28	.	.	.
O=C1C(=O)N2C(=C1C(=O)N1CCCCCC1)c1ccccc1CC21CCCC1	-18%	0%	-66*	-9%	-2%	-15%
C=CCC(CC=C)(CNC(=O)C(=O)Nc1ccc(C(=O)OCC)cc1)c1ccccc1	6%[46.1 µM]	?	22	-11%	0%	i
CC(C)[C@@H](OCc1ccccc1)[C@H](C)/C=N/OC[C@@H](O)[C@H]1O[C@@H]2OC(C)(C)O[C@@H]2[C@H]1O	-5%[14.2 µM]	.	.	.	.	.
Cc1cccc(N=C2NC(=O)/C(=C/c3cccn3C)S2)c1C	8.9µM*	?	?	1%	4%	-23%
O=C(N/N=C(\c1ccccc1)c1ccccn1)c1cccc([N+](=O)[O-])c1	.	.	.	?	-8%	?
O=C(NCc1ccccc1)Nc1cccn(Cc2ccccc2)c1=O	0%	?	?	-14%	0%	-17%
CC1CC(C)CN(c2ncc3c(n2)CC(c2ccc(Cl)cc2)CC3=O)C1 (centres undefined)	10%	-17%	11	.	11%	.
